dFosB act: activators of delta FosB homodimer, primary screen, biochemical, fluorescence polarization, TAMRA-CDK5 oligo, single point | purified delta FosB; percent of positive-control signal above neutral wells | activation, % at 25 µM | actives 0.99% (n = 340,000);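 active = mean activation above about 17%, with every replicate also reaching it, limit read from the data, passing the limit was not always enough; inconclusive = only one of the two conditions met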
MEKK2mut PB1 HTS: MEK5 binding signal on mutant MEKK2 PB1, primary screen, biochemical, multiplex bead flow cytometry, Alexa488-MEK5. AID 1530, 2009. percent response, % at 10 µM. actives 0.35% (n = 290,000). Alexa488-MEK5 binding to MEKK2 mutant; in the data active = percent response above about 24%, passing the limit was not always enough
MEKK3 PB1 HTS: modulators of MEKK3-MEK5 PB1 binding, primary screen, biochemical, wildtype MEKK3, multiplex bead flow cytometry, Alexa488-MEK5 | binding response (% of control), % at 10 µM | bead-based flow cytometry, Alexa488-MEK5 binding to MEKK3; actives lie on both sides; 0 = blocked by unlabeled MEK5, 100 = vehicle | AID 1529, 2009 | actives 1.4% (n = 290,000);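 active = binding response more than 3 SD above or below the average of its plate-row segment, actives on both sides; inconclusive = wells at one plate position flagged as instrument error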;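 also: Alexa488 bead fluorescence after subtracting the streptavidin-only scavenger bead signal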
Target sequence (Q99759 whole entry, looked up): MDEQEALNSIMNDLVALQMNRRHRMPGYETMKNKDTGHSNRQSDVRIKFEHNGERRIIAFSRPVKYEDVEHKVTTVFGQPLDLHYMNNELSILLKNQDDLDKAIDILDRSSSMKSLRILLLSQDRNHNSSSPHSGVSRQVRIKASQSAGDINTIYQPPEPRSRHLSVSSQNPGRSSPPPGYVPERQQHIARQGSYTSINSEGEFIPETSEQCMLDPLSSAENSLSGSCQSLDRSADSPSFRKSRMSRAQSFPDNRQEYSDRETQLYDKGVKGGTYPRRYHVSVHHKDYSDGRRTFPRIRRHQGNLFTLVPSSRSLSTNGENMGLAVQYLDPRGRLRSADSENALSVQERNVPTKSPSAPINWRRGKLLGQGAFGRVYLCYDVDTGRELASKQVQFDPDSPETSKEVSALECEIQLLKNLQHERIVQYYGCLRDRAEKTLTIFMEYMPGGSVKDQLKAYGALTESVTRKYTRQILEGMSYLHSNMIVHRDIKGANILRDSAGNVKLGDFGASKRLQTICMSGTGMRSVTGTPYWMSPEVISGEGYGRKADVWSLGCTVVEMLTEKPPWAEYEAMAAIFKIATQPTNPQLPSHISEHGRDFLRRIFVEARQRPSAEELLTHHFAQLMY
MEKK2wt PB1 HTS: modulators of MEK5 binding to wildtype MEKK2, primary screen, biochemical, multiplex bead flow cytometry, Alexa488-MEK5; Mitogen-activated protein kinase kinase kinase 2 (Homo sapiens), Q9Y2U5; Alexa488-MEK5 binding to MEKK2 WT; actives lie on both sides; binding response (% of control), % at 10 µM; actives 1.1% (n = 290,000); in the data active = binding response below about 67% or above about 130%; inconclusive = no clear call, values can overlap the other calls; inactive = in between
DNA FID counter: compounds displacing fluorescent DNA intercalator, primary screen, artefact control for HCV NS3 helicase inhibitor project, biochemical, FID fluorescence | DNA fluorescent intercalator displacement | inhibition, % at 7.9 µM | actives 0.17% (n = 290,000); in the data active = inhibition above about 37%;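 also: 0% = vehicle and 100% = reference compound; higher means more ethidium bromide displaced from hairpin DNA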
* marks the source's active call; other numbers are inactive results; ? = inconclusive; . = no result given; [ ] = dose if it differs, or a comment. In the library only some 2.9% were active in any assay of this set; here they are far more common.

SMILES	dFosB act	MEKK2mut PB1 HTS	MEKK3 PB1 HTS	MEKK2wt PB1 HTS	DNA FID counter
Cc1ccc(-n2nc3c(N4CCC(C(=O)NCc5ccccc5C)CC4)nnc(C)c3c2C)cc1	28*	7	101	98	25
COC(=O)Cn1c(=NC(=O)c2ccc(OC)cc2)sc2cc(OC)ccc21	3	4	98	102	-1
O=C(NCC1CCN(Cc2ccc(Cl)cc2)CC1)C1CCCN(c2ncnc3c2nc2n3CCCCC2)C1 (stereo unspecified)	3	25*	107	132	15
O=C(Cn1cc[n+](Cc2ccccc2)c1)c1ccc([N+](=O)[O-])cc1	-9	3	101	102	44*
OC(COc1ccc(Br)cc1)CN1CCC(Cc2ccccc2)CC1 (stereo unspecified)	-3	17	103	135*	21
Cc1ccc(NC(=O)CCCn2nc(C)c3c(C)n(-c4ccccc4)nc3c2=O)cc1C	-2	2	99	97	-34
COc1ccc(Nc2nc(NCc3ccco3)nc(N/N=C/c3ccc(O)cc3)n2)cc1	42*	-2	103	107	-5
CN(CC(=O)Nc1ccc(Cl)cc1)C(=O)C1CCCC1	-4	.	.	.	.
O=c1[nH]nc(CNc2ccc(C(F)(F)F)cc2)c2ccccc12	-4	0	109	103	-4
COc1ccc(C(=O)N[C@H](C(=O)Nc2nc3c(s2)CCCC3)C(C)C)cc1	-2	-2	96	96	-26
COCCn1c(-c2ccc(OC)cc2)cnc1N	-2	-4	95	-6.0*	-5
Cc1ccc(S(C)(=O)=O)cc1C(=O)OCC(=O)N1CCCC1=O	1	.	.	.	.
CCNC(=O)CC1SC(=Nc2ccc(C)cc2)N(CC)C1=O (stereo unspecified)	-5	3	108	112	-9
CN(C)CCCNC(=S)NCC(c1ccc(Cl)cc1Cl)c1c[nH]c2ccccc12 (stereo unspecified)	6	73*	110	223*	28
O=C1OCC2OC(O)C(O)C(O)C2OC(=O)c2cc(O)c(O)c(O)c2-c2c(O)c(O)c3oc(=O)c4c(c(O)c(O)c5oc(=O)c2c3c54)-c2c1cc(O)c(O)c2O (stereo unspecified)	.	-15	73*[inhibitor]	66*[inhibitor]	.
CCNc1ccc(C(=O)OCC)cc1NC(=O)c1cccc(N(C)C)c1	-3	-2	97	95	-26
O=C(NCCCN1CCCCCC1)c1cc2c(=O)oc3ccccc3c2s1	-25	23	106	136*	5
CCn1c(C)nc2cc(C(=O)N/N=C/c3cccc(OC)c3O)ccc21	22*	-1	97	97	-15
CCOc1ccc(NC(=O)CN2C(=O)CCSc3ccc(S(=O)(=O)N4CCCC4)cc32)cc1	37*	2	99	99	-45
O=C(CCCN1C(=O)S/C(=C\c2ccccc2)C1=O)NNC(=O)c1ccccc1O	1	-2	106	96	-4
O=C1c2c(O)cccc2Cc2cccc(O)c21	26*	.	.	.	.
Cc1[nH]c2ccccc2c1/C=N/NC(=O)c1cccc(Br)c1	-14	64*	111	42*	8
COc1ccc(CNCCC(c2ccc(OC(C)C)cc2)C(C)C)cc1OC (stereo unspecified)	1	6	104	114	25
Cc1cc(-c2csc(NCc3ccccc3)n2)c(C)n1C	-6	1	84	-10*	-9
O=C(O)COc1ccccc1/C=N/NC(=O)Cc1ccccc1	4	-7	96	-12*	-11
SMILES	dFosB act	MEKK2mut PB1 HTS	MEKK3 PB1 HTS	MEKK2wt PB1 HTS	DNA FID counter
Oc1cccc2ccc[n+](CC(O)Cn3c4ccccc4c4ccccc43)c12 (stereo unspecified)	8	1	99	115	39*
O=C(Cc1nc2ccccc2[nH]1)c1ccc(Cl)cc1	5	-2	104	99	-3
CN(C)CCN(C(=O)c1ccc2ccccc2c1)c1nc2ccc(F)cc2s1	26*	9	105	115	3
Cc1c2ccncc2cc2c1[nH]c1ccccc12	78*	.	.	.	.
Cc1ccc2cc(C#N)c(N3CCCN(C(=S)NCCCN(C)C)CC3)nc2c1	-6	15	99	117	20
COc1cccc(/C=N/Nc2nc(Nc3ccc([N+](=O)[O-])cc3)nc(N3CCCC3)n2)c1O	67*	-6	106	97	-3
Cc1cc(C)nc(Nc2ncc(O)n2-c2ccc(Br)cc2)n1	1	0	100	99	-5
CC(=O)Nc1sc2c(c1CN1CCN(c3ccc(F)cc3)CC1)CCCC2	-12	7	103	100	-9
O=C(O)C1CC=CCC1C(=O)Nc1ccccc1 (stereo unspecified)	-2	2	98	102	-15
O=C(C[C@H]1C/C=C\CC[C@H](Cc2ccc(F)cc2)C(=O)O[C@@H](c2ccccc2)CNC1=O)N[C@H](CO)Cc1ccccc1	2	.	.	.	.
Cc1sc2ncn(CC(=O)N3CCC(C(N)=O)CC3)c(=O)c2c1S(=O)(=O)N1CC(C)CC(C)C1 (stereo unspecified)	-2	0	103	102	-31
CCOC(=O)c1nnn(-c2nonc2N)c1-c1ccc(OC)cc1	-5	-9	89	92	-6
COC(=O)CCCC1=CC2=CC(=O)C(C)(OC(=O)c3cccs3)C(=O)C2=CN1C1CCCCC1 (stereo unspecified)	0	3	97	94	.
CN(C)c1cc(-c2ccc([N+](=O)[O-])cc2)oc(=O)c1Cl	11	-3	99	98	3
COc1cccc(/C=C2/Sc3ccc(C(=O)NCCN4CCCCCC4)cc3NC2=O)c1	-7	71*	112	280*	28
CN1CCN(CC(=O)N(C)c2nc(-c3ccccc3)cs2)CC1	-4	8	98	124	16
CC1CCN(Cc2nnnn2CCCC(=O)N(C)C(C)c2ccccn2)CC1 (stereo unspecified)	-1	3	98	99	-28
O=S(=O)(c1ccccc1)c1nnn2c1nc(NC1CCN(Cc3ccccc3)CC1)c1cc(Cl)ccc12	-85	33*	106	138*	-1
O=C(CCSc1nc2ccccc2s1)N/N=C/c1c(O)ccc2ccccc12	21*	0	105	105	-1
COc1ccc(NC(=O)Cn2nnc(C(=O)NCc3cccs3)c2N)cc1	14	3	106	104	-3
C#CCOCCOCCOCCNc1nc(N2CCN(C(=O)[C@H](CCCCN)n3cc([C@@H](N)C(C)CC)nn3)CC2)nc(N2CCN(C(=O)[C@H](CCCCN)n3cc([C@@H](N)CO)nn3)CC2)n1 (stereo partly specified)	.	-29	90	107	66*

Screening results deposited in PubChem BioAssay by several laboratories.
